For seven compounds, outcome and AC50 results are on record in PubChem BioAssay (EPA / NIEHS).

Records with an inconclusive call do not appear. Activity calls are given as the source filed them. Rule for the calls, unless noted: active = hit-call score of the fitted dose curve at least 0.9, where 1 is the maximum; inconclusive = response in the unintended direction; inactive = score below 0.9.

Read-out in experiment [1]: sulfotransferase 2A1 (SULT2A1), SULT2A1 (gene 6822)
Put plainly: LTEA_HepaRG_SULT2A1: Life Technologies and Expression Analysis (LTEA) Assay for sulfotransferase 2A1 (SULT2A1) using HepaRG (AID 2283531; active = hit-call score of the fitted dose curve at least 0.9, where 1 is the maximum; inactive = score below 0.9). The conditions noted are these: mRNA level, 48 h; actives raise or lower the signal. In a few lines:
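Gene-expression endpoint in a human liver cell line: SULT2A1 mRNA change after 48 h chemical treatment, curves fitted in both directions relative to 0.5% DMSO vehicle. Concentrations spanned eight half-log steps from 100 uM.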

Read-out in experiment [2]: Transforming Growth Factor (TGFA), TGFA (gene 7039)
In words: LTEA_HepaRG_TGFA: Life Technologies and Expression Analysis (LTEA) Assay for Transforming Growth Factor (TGFA) using HepaRG (AID 2283532; active = hit-call score of the fitted dose curve at least 0.9, where 1 is the maximum; inactive = score below 0.9). The conditions noted are these: mRNA level, 48 h; actives raise or lower the signal. In outline:
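Differentiated human HepaRG cells, plated 48 h then switched to serum-free induction medium, were exposed in duplicate for 48 h to 8-point half-log series from 100 uM in 0.5% DMSO. TGFA mRNA measured by qRT-PCR, normalized to ACTB/GAPDH/POLR2A, bidirectional fit versus DMSO.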

Read-out in experiment [3]: Transforming Growth Factor (TGFB1), TGFB1 (gene 7040)
In words: LTEA_HepaRG_TGFB1: Life Technologies and Expression Analysis (LTEA) Assay for Transforming Growth Factor (TGFB1) Transporter using HepaRG (AID 2283533; active = hit-call score of the fitted dose curve at least 0.9, where 1 is the maximum; inactive = score below 0.9). As to conditions: mRNA level, 48 h; actives raise or lower the signal. In outline:
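Eight-point concentration-response (max 100 uM, half-log) in HepaRG under serum-free induction conditions, 48 h. TGFB1 mRNA by qRT-PCR, housekeeping-normalized.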

Read-out in experiment [4]: Tumor necrosis factor receptor 1 (TNFRSF1A), TNFRSF1A (gene 7132)
Put plainly: LTEA_HepaRG_TNFRSF1A: Life Technologies and Expression Analysis (LTEA) Assay for Tumor necrosis factor receptor 1 (TNFRSF1A) using HepaRG (AID 2283535; active = hit-call score of the fitted dose curve at least 0.9, where 1 is the maximum; inactive = score below 0.9). The conditions noted are these: mRNA level, 48 h; actives raise or lower the signal. In a few lines: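 Assay uses 48 h chemical treatment of differentiated HepaRG monolayers, tested in duplicate at eight concentrations from 100 uM downward in 0.5% DMSO. mRNA is normalized to ACTB, GAPDH and POLR2A, with induction or suppression fitted relative to vehicle.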

Read-out in experiment [5]: Thyroid Hormone Responsive (THRSP), THRSP (gene 7069)
In words: LTEA_HepaRG_THRSP: Life Technologies and Expression Analysis (LTEA) Assay for Thyroid Hormone Responsive (THRSP) using HepaRG (AID 2283536; active = hit-call score of the fitted dose curve at least 0.9, where 1 is the maximum; inactive = score below 0.9). The conditions noted are these: mRNA level, 48 h; actives raise or lower the signal. In outline:
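Differentiated human HepaRG cells were exposed in duplicate for 48 h in serum-free induction medium to eight concentrations (top 100 uM, half-log steps, 0.5% DMSO). Expression was quantified by TaqMan qRT-PCR, normalized to ACTB, GAPDH and POLR2A, with bidirectional fitting against DMSO.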

Read-out in experiment [6]: Cellular tumor antigen p53 (Homo sapiens) (UniProt P04637)
Put plainly: LTEA_HepaRG_TP53: Life Technologies and Expression Analysis (LTEA) Assay for Tumor Protein P53 (TP53) using HepaRG (AID 2283537; active = hit-call score of the fitted dose curve at least 0.9, where 1 is the maximum; inactive = score below 0.9). As to conditions: mRNA level, 48 h; actives raise or lower the signal. In outline:
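Differentiated HepaRG cells in serum-free induction medium exposed 48 h in duplicate to 8 half-log concentrations, top 100 uM, 0.5% DMSO. TP53 mRNA by TaqMan qRT-PCR (Fluidigm), normalized to ACTB, GAPDH, POLR2A; fitted bidirectionally versus DMSO.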

Read-out in experiment [7]: UDP glucuronosyltransferase (UGT1A1), UGT1A1 (gene 54658)
In words: LTEA_HepaRG_UGT1A1: Life Technologies and Expression Analysis (LTEA) Assay for UDP glucuronosyltransferase (UGT1A1) using HepaRG (AID 2283538; active = hit-call score of the fitted dose curve at least 0.9, where 1 is the maximum; inactive = score below 0.9). As to conditions: mRNA level, 48 h; actives raise or lower the signal. In outline:
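Readout is UGT1A1 transcript level by qRT-PCR, normalized to three housekeeping genes, after 48 h chemical treatment of HepaRG cells. Concentrations ran from 100 uM down in half-log steps with 0.5% DMSO, and gain or loss relative to DMSO was fitted.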

Read-out in experiment [8]: UDP glucuronosyltransferase (UGT1A6), UGT1A6 (gene 54578)
Put plainly: LTEA_HepaRG_UGT1A6: Life Technologies and Expression Analysis (LTEA) Assay for UDP glucuronosyltransferase (UGT1A6) using HepaRG (AID 2283539; active = hit-call score of the fitted dose curve at least 0.9, where 1 is the maximum; inactive = score below 0.9). As to conditions: mRNA level, 48 h; actives raise or lower the signal. In outline:
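Measures mRNA change in HepaRG hepatic cells exposed 48 h to chemicals (eight-point, maximum 100 uM, 0.5% DMSO vehicle) in serum-free induction medium. Expression normalized to endogenous controls; DMSO served as negative control and baseline.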

Read-out in experiment [9]: X-box binding protein 1 (XBP1), XBP1 (gene 7494)
In words: LTEA_HepaRG_XBP1: Life Technologies and Expression Analysis (LTEA) Assay for X-box binding protein 1 (XBP1) using HepaRG (AID 2283540; active = hit-call score of the fitted dose curve at least 0.9, where 1 is the maximum; inactive = score below 0.9). The conditions noted are these: mRNA level, 48 h; actives raise or lower the signal. In a few lines:
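Eight concentrations (half-log, highest 100 uM, 0.5% DMSO) tested in duplicate on HepaRG cells over 48 h in serum-free induction medium; qRT-PCR of XBP1 normalised to ACTB, GAPDH, POLR2A.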

The nature of experiment [10]: LTEA_HepaRG_LDH_cytotoxicity: Cytotoxicity Assessment in the Life Technologies and Expression Analysis (LTEA) Assay (AID 2283563).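 For AC50: LDH activity released into spent culture medium as a marker of cell death.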 In a few lines:
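Spent-medium LDH after 48 h chemical exposure of HepaRG cells in serum-free induction medium; eight concentrations, half-log dilutions from 100 uM, duplicate wells, fitted upward relative to 0.5% DMSO.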

Experiment [11] has as its target Cellular tumor antigen p53 (Homo sapiens) (UniProt P04637). Put plainly: TOX21_p53_BLA_p2_ratio: Tox21 HCT-116 p53 Agonism Beta-lactamase Assay, Ratio, Phase 2 (AID 2283592). In outline:
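Human colon HCT116 cells with an inducible p53 beta-lactamase reporter are exposed to test chemicals for 16 h at 37C. Reporter induction is read as the 460/530 nm emission ratio after CCF4-AM loading, normalized to DMSO.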

Experiment [12] has the same target. In words: TOX21_p53_BLA_p3_ratio: Tox21 HCT-116 p53 Agonism Beta-lactamase Assay, Ratio, Phase 3 (AID 2283596). In a few lines:
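HCT116 p53-bla cells (4000/well) given compound in DMSO (217-fold dilution) after 5 h, incubated 16 h at 37C. CCF4-AM substrate 2 h at room temperature; 460/530 nm emission ratio, gain fitted against DMSO.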

A short description of experiment [13]: TOX21_p53_BLA_p4_viability: Viability Assessment in the Tox21 HCT-116 p53 Agonism Beta-lactamase Assay, Phase 4 (AID 2283597).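 Note: hits lower the luminescence signal meaning cytotoxicity.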 In outline: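 Luminescent ATP readout (CellTiter-Glo, 30 min, room temperature) in the same wells as the p53 bla ratio. HCT116 cells were treated for 16 h at 37C with DMSO-dissolved compounds.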
Experiment [14] deals with Cellular tumor antigen p53 (Homo sapiens) (UniProt P04637). Put plainly: TOX21_p53_BLA_p5_ratio: Tox21 HCT-116 p53 Agonism Beta-lactamase Assay, Ratio, Phase 5 (AID 2283599). In a few lines:
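HCT-116 cells carrying a p53-inducible beta-lactamase reporter were seeded at 4000 cells/well and dosed after 5 h with compound in DMSO (217-fold dilution). After 16 h at 37C, CCF4-AM substrate was added for 2 h, and the 460/530 nm emission ratio was scored as gain-of-signal versus DMSO.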

A short description of experiment [15]: TOX21_p53_BLA_p3_viability: Viability Assessment in the Tox21 HCT-116 p53 Agonism Beta-lactamase Assay, Phase 3 (AID 2283593).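 Note: cells exposed to compound for 16 h before reading.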 In a few lines:
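HCT-116 cells (4000/well) rested 5 h at 37C, then got DMSO compounds by pin tool (217-fold dilution) for 16 h at 37C, 5% CO2. After the bla read, CellTiter-Glo was added and luminescence read at 30 min, room temperature.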

Experiment [16] can be described thus: TOX21_p53_BLA_p5_viability: Viability Assessment in the Tox21 HCT-116 p53 Agonism Beta-lactamase Assay, Phase 5 (AID 2283600). In outline: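 Seeded cells (4000/well) settle 5 h before compound addition. Plates then incubate 16 h at 37C, receive FRET substrate for 2 h, and finally CellTiter-Glo, with luminescence measured after a 30 min room-temperature incubation.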

The target in experiment [17] is Cellular tumor antigen p53 (Homo sapiens) (UniProt P04637). Put plainly: TOX21_p53_BLA_p4_ratio: Tox21 HCT-116 p53 Agonism Beta-lactamase Assay, Ratio, Phase 4 (AID 2283601). In outline: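 HCT116 cells carrying an inducible beta-lactamase reporter were plated at 4000 cells/well, rested 5 h, then exposed to compounds in DMSO (217-fold dilution) for 16 h at 37C. CCF4-AM substrate was loaded 2 h at room temperature; 460/530 nm emission ratio scored gain-of-signal versus DMSO.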

The nature of experiment [18]: ATG_XTT_Cytotoxicity: Cytotoxicity Assessment in the Attagene TRANS-FACTORIAL HepG2 Assay (AID 2283584). In outline: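 24 h chemical exposure of reporter-transfected HepG2; XTT signal loss vs DMSO indicates cytotoxicity.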

The AC50 is the concentration at which the activity in the assay is half-maximal.

Chain of Cellular tumor antigen p53 (Homo sapiens) (P04637 whole entry, looked up): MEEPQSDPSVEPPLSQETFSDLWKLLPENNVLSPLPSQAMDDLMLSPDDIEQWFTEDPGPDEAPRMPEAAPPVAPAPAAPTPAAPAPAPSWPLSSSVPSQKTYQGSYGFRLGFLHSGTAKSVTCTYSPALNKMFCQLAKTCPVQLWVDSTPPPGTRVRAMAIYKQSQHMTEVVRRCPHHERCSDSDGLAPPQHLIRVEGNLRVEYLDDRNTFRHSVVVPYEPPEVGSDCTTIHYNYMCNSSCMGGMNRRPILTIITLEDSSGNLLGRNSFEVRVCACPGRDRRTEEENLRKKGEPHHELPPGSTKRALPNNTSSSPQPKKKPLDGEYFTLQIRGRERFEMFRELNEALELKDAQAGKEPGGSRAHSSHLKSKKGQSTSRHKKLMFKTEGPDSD

Consider `COC(=O)C(C)Oc1ccc(Oc2ccc(Cl)cc2Cl)cc1` (configuration not stated), for which the result in experiment [1], in experiment [2], in experiment [3], in [4], in [6] and in experiment [8] was inactive. Moreover, the compound was classed as inactive in [9], in [10], in experiment [11], in experiment [12], in experiment [13] and in experiment [14]. Besides, the half-maximal activity concentration (AC50) is 40 µM (active) in [5] and 20.7 µM (active) in experiment [7].
For `CC1=C(C(=O)Nc2ccccc2)SCCO1`, the compound was classed as inactive in [1], in experiment [2], in [3], in experiment [4], in experiment [6] and in experiment [8]. For the same compound, the compound was classed as inactive in [9], in experiment [10], in experiment [11], in experiment [15], in experiment [12] and in [13]. Moreover, the outcome in experiment [14], in [16] and in experiment [17] was inactive. The half-maximal activity concentration (AC50) in experiment [5] is 17 µM (active); in experiment [7], 50 µM (active).
`COC(=O)C=C(C)OP(=O)(OC)OC`: the call in [1], in experiment [2], in experiment [3], in experiment [4], in [5] and in [6] was inactive. Further, the outcome in experiment [7], in experiment [8], in experiment [9], in [10], in experiment [11] and in [14] was inactive. Also, the result in experiment [16] and in experiment [17] was inactive.
For the compound `CCNc1nc(Cl)nc(NCC)n1`, the compound was called inactive in experiment [1], in experiment [2], in [3], in [4], in [5] and in [6]. The compound was called inactive in experiment [8], in experiment [9], in [10], in experiment [11], in experiment [15] and in experiment [12]. For the same compound, the compound was called inactive in [13], in experiment [14], in experiment [16] and in experiment [17]. The AC50 in experiment [7] was 3.7 µM (active).
As to `COc1nc(NC(C)C)nc(NC(C)C)n1`, the outcome in experiment [1], in experiment [2], in experiment [3], in experiment [4], in [5] and in [6] was inactive. In addition, the compound was classed as inactive in [8], in [9], in [10], in experiment [18], in experiment [11] and in experiment [12]. Besides, the outcome in [14] and in experiment [17] was inactive. Further, in experiment [7], the AC50 was 11.4 µM (active).
In the case of `C=CC1(C)OC(=O)N(c2cc(Cl)cc(Cl)c2)C1=O` (configuration not stated), the AC50 in experiment [1] was 28 µM (active); in experiment [7], 22.7 µM (active). Besides, the outcome in [2], in [3], in [4], in experiment [5], in [6] and in experiment [8] was inactive. Moreover, the compound was called inactive in experiment [9], in experiment [10], in experiment [18], in [11], in [12] and in experiment [13]. Besides, the outcome in [14], in experiment [16] and in experiment [17] was inactive.
For the compound `COc1ccc(C(c2ccc(OC)cc2)C(Cl)(Cl)Cl)cc1`, the compound was called inactive in experiment [1], in experiment [2], in experiment [3], in [4], in experiment [9] and in experiment [18]. Besides, the outcome in experiment [11], in [15], in experiment [12], in [13], in experiment [14] and in experiment [16] was inactive. Also, the result in [17] was inactive. Also, the AC50 in [5] was 81.7 µM (active); in experiment [6], 66.7 µM (active); in experiment [7], 12 µM (active); in experiment [8], 79.2 µM (active); in experiment [10] it was 83.4 µM (active).
